# Several values for one entry are separate records, joined by “and”; a condition that tells them apart may be missing. Identical values can stand only once. Records with an inconclusive call do not appear. Entries that show only a call come without a potency. A structure can be active in one record and inactive in another. Activity calls are given as the source filed them. Calls follow the shape of the dose curve; as a rule, active = well fitted cell-killing curve with a large enough effect in the repeat runs; inconclusive = weak or mixed curves, or effect the other way; inactive = no such curve, though single readings can be large or run the other way.
# Test: Caspase-3/7 induction in CHO-K1 cells by small molecules, qHTS cell viability counter screen (AID 1346979); also: nearly all actives have a fitted effect of over 35% in size
# Settings: CellTiter-Fluor fluorescence, 17 h; series mostly up to 92.4 µM
# Description: National Center for Advancing Translational Sciences [NCATS]
# NIH Chemical Genomics Center [NCGC]
# U.S. Environmental Protection Agency [EPA]
# National Institutes of Environmental Health Sciences [NIEHS]
# National Toxicology Program [NTP]
# U.S. Food and Drug Administration [FDA]
# Apoptosis is a process of programmed cell death and plays a central role in the development of multicellular organisms. It is a highly regulated process and induces cell death by activating caspases, which are the members of cysteine aspartic acid-specific protease (caspase) family. Caspases involved in apoptosis are classified by their mechanism of action as initiator caspases (caspase-2, -8, -9 and -10) and executioner caspases (caspase-3, -6, and -7). Inhibition of apoptosis results in number of cancers, autoimmune diseases, inflammatory diseases and viral infection. To identify small molecule compounds that induce apoptosis, a homogeneous, luminescent Caspase-Glo 3/7 assay was used. Wild type CHO-K1 cells were used to screen Tox21 libraries for identifying caspase-3/7 activity inducers. Also cytotoxicity of the compounds was tested in parallel by measuring the cell viability using CellTiter-Fluor assay system in the same wells.
# Tox21 Assay Protocol Summary:
# CHO-K1 cells were dispensed at 1,500 per well in 5uL of culture medium into white solid bottom 1536-well plates (Corning Life Sciences, Corning, NY) using a Multidrop Combi (Thermo Scientific, Waltham, MA) dispenser. The assay plates were incubated at 37 C and 5% CO2 for 5hr, and then 23nL of compounds dissolved in DMSO and positive control were transferred using a Pintool station (Wako, San Diego, CA). The assay plates were incubated at 37C and 5% CO2 for 17hr. For cytotoxicity read, after 16hr incubation at 37C, 1uL CellTiter-Fluor reagent (Promega Corporation, Madison, WI) was added to each well of the assay plates using Flying Reagent Dispenser (FRD, Aurora Discovery, San Diego, CA). After 1hr incubation at 37C and 5% CO2, the fluorescence signal was quantified using a ViewLux plate reader (PerkinElmer, Shelton, CT).
# Potency is read from the fitted curve at half-maximal effect.
row,Compound,Potency
1,O=C(C1CCCCC1)N1CC(=O)N2CCc3ccccc3C2C1 (stereo not given),inactive
2,O=C1CN(/N=C/c2ccc([N+](=O)[O-])o2)C(=O)N1,60.9 µM (active) and 68.6 µM (active) and 33.5 µM (active)
3,Cn1c(=O)c2[nH]cnc2n(C)c1=O,inactive
4,Cc1ccc(S(=O)(=O)NC(=O)NN2CCCCCC2)cc1,inactive
5,CCCN(CCC)S(=O)(=O)c1ccc(C(=O)O)cc1,inactive
6,NC(N)=O,5.15 µM (active) and inactive
7,c1ccc2[nH]ccc2c1,6.01 µM (active) and inactive
8,CCCCCCCCCCCCCCCC(=O)O,inactive
9,NC(=O)c1cnccn1,inactive
10,O=C(c1ccccc1)C(O)c1ccccc1 (stereo not given),inactive
11,O=C(O)c1[nH]n(-c2ccc(S(=O)(=O)O)cc2)c(=O)c1N=Nc1ccc(S(=O)(=O)O)cc1,29.8 µM (active) and 48.7 µM (active) and 45.4 µM (active)
12,CCCCC1C(=O)N(c2ccccc2)N(c2ccccc2)C1=O,inactive
13,O=S(=O)(O)NC1CCCCC1,inactive
14,OC(Cn1cncn1)(Cn1cncn1)c1ccc(F)cc1F,inactive
15,CC(O)CN(CCN(CC(C)O)CC(C)O)CC(C)O (stereo not given),inactive
16,O=C(O)CCCCCCCC(=O)O,inactive
17,O=C(c1ccccc1)c1ccccc1,inactive
18,O=C(O)c1cc(N=Nc2ccc(S(=O)(=O)Nc3ccccn3)cc2)ccc1O,34.5 µM (active) and 54.5 µM (active) and 26.6 µM (active)
19,Cc1ccc(C)c(OCCCC(C)(C)C(=O)O)c1,inactive
20,O=C(O)CCCCC(=O)O,inactive

row,Compound,Potency
1,O=C1NC(=O)c2ccccc21,inactive
2,CNC[C@H](O)c1cccc(O)c1,inactive
3,O=C(O)c1cccc([N+](=O)[O-])c1,inactive
4,COc1c2occc2cc2ccc(=O)oc12,inactive
5,COc1ccc2[nH]cc(CCNC(C)=O)c2c1,inactive
6,NC(=O)c1ccccc1O,inactive
7,C1N2CN3CN1CN(C2)C3,inactive
8,CC(=O)NS(=O)(=O)c1ccc(N)cc1,inactive
9,Nc1ccc(S(=O)(=O)c2ccc(N)cc2)cc1,inactive
10,O=C(O)CS,inactive and 61.6 µM (active)
11,Cc1cc(=O)n(-c2ccccc2)n1C,inactive
12,CC(O)C(=O)O (stereo not given),inactive
13,O=S(=O)(O)c1ccc2cc(O)ccc2c1,inactive
14,C[C@]12C=CC(=O)C=C1CC[C@@H]1[C@@H]2[C@@H](O)C[C@@]2(C)[C@H]1CC[C@]2(O)C(=O)CO,inactive
15,CCCC(CCC)C(=O)O,inactive
16,O=C(O)/C=C\C(=O)O,inactive
17,Cc1ccccc1C(OCCN(C)C)c1ccccc1 (stereo not given),inactive
18,C/C=C/c1ccc(OC)cc1,inactive
19,O=NO,inactive
20,Cc1cc(=O)[nH]c(=S)[nH]1,inactive

# — PubChem BioAssay (Tox21)
